Screening data (PubChem BioAssay)
Compounds with a hit are over-represented: about 2.6% of the library has one in this group of screens.
LGR2 antag: inhibitors of bursicon-induced Drosophila LGR2 receptor cAMP signaling. HEK293 LGR2, CRE-luciferase, bursicon-stimulated, 4 h. inhibition, % at 9.99 µM. actives 0.35% (n = 380,000). AID 720647;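 active = drop in luminescence signal, shown as inhibition above about 50% in the replicate tests, limit read from the data, passing the limit was not always enough; inconclusive = probably only some replicates passing the limit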;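 also: agonist challenge used bursicon conditioned medium at about half maximal strength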
TROY signal inh: blocks TROY-dependent signaling in reporter cells; Q293 LMP1-TROYcd NF-kB luciferase reporter, 4 h; inhibition, % at 10 µM; actives 0.98% (n = 360,000); AID 1347056;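 active = compounds whose plate-normalised and pattern-corrected inhibition of the luciferase reporter signal at the single screening dose is 50% or more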
CF NFkB block: blocks PAF-induced NF-kB reporter in cystic fibrosis cells. KKLEB NF-kB-GFP reporter, GFP fluorescence overnight. inhibition, % at 5 µM. actives 0.86% (n = 360,000). AID 588850;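 active = at least 50% inhibition at 5 µM, scaled per plate between neutral and stimulator controls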;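 also: PAF is a Pseudomonas aeruginosa culture filtrate used as stimulus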
KKLEB tox: CF airway cell cytotoxicity counter-screen. AID 602141. activity change (cytotoxicity), % at 5 µM. KKLEB CF airway cells viability, ATPlite luminescence, overnight; hits give low values; cells stimulated with P. aeruginosa culture filtrate. actives 0.36% (n = 360,000);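 active = corrected activity change at or below -50% at 5 µM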
TWEAK Fn14 block: blocks TWEAK-Fn14 interaction in a reporter cell assay; TWEAK-stimulated Fn14 reporter cells, luciferase luminescence, 8 h; inhibition, % at 10 µM; actives 2% (n = 360,000); in the data active = inhibition above about 50%
EWS-Fli block: EWS/Fli transcriptional activity inhibition; A673 NR0B1-luciferase reporter, viability-normalised; inhibition, % at 12.6 µM; actives 0.67% (n = 350,000);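 active = mean inhibition of at least 50% after viability correction, with every replicate also passing that limit; inconclusive = mean reaches 50% but only one of two replicates passes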;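 also: firefly luciferase signal divided by Alamar Blue viability fluorescence both relative to DMSO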
Large screens that a line does not name were inactive.

N#CC1(NC(=O)CN2C(=O)c3ccccc3C2=O)CCCCC1	none
c1ccc(CCNc2ncnc3ccccc23)cc1	TWEAK Fn14 block 68
CCOC(=O)c1ccc(-c2ccc(N3C(c4ccsc4)=Cc4ccc(F)cc4C3c3c[nH]c4ccc(C#N)cc34)cc2)cc1F (stereo not given)	TWEAK Fn14 block 53 (no result: CF NFkB block, KKLEB tox)
C[C@H](CO)N1C[C@H](C)[C@@H](CN(C)Cc2ccc(C(=O)Nc3ccccc3N)cc2)Oc2ccc(NC(=O)C3CC3)cc2CC1=O	none (no result: TROY signal inh, CF NFkB block, KKLEB tox, TWEAK Fn14 block)
CCn1c(SCC(=O)N/N=C/c2ccc(OC)c(OC)c2)nc2ccccc21	none (no result: EWS-Fli block)
O=C1/C(=C/c2ccccc2[N+](=O)[O-])COc2ccccc21	LGR2 antag 91.3, CF NFkB block 86.1, KKLEB tox -70.7, TWEAK Fn14 block 93.5
Cc1ccc(-c2ccc3c(c2)O[C@@H](CN(C)S(C)(=O)=O)[C@H](C)CN([C@H](C)CO)S3(=O)=O)cc1	none (no result: TROY signal inh, CF NFkB block, KKLEB tox, TWEAK Fn14 block)
O=C1c2ccccc2NC(c2cccc([N+](=O)[O-])c2)N1O (stereo not given)	none
C[C@H](CO)N1C[C@H](C)[C@@H](CN(C)Cc2ccccn2)Oc2ncc(-c3ccc(C#N)cc3)cc2C1=O	none (no result: TROY signal inh, CF NFkB block, KKLEB tox, TWEAK Fn14 block)
CC1CCc2c(sc3nc(C(C)(C)C)nc(N4CCN(C(=O)CCl)CC4)c23)C1 (stereo not given)	CF NFkB block 97, KKLEB tox -92, EWS-Fli block 69 (no result: LGR2 antag)
C=CCn1c(SCc2ccc(C(=O)Nc3nccs3)cc2)nnc1-c1ccc(C)c(Cl)c1	TWEAK Fn14 block 91.6 (no result: EWS-Fli block)
COc1ccc(-n2c(C)c([N+](=O)[O-])c3ccc(O)c(CN(C)C)c32)cc1	CF NFkB block 79, TWEAK Fn14 block 80 (no result: LGR2 antag, TROY signal inh, EWS-Fli block)
COc1cc(OC)c(/C=C2\C(=O)Nc3ccccc32)c(OC)c1	EWS-Fli block 56 (no result: TROY signal inh, CF NFkB block, KKLEB tox, TWEAK Fn14 block)
Cc1ccc(NC(=O)CSC2=C(C#N)C(c3ccco3)C3=C(CCCC3=O)N2)cc1 (stereo not given)	none (no result: LGR2 antag, EWS-Fli block)
CCCCNC(=S)N(C)/N=C/c1ccc(OCC(=O)Nc2c(C)cc(C)cc2C)c(OC)c1	none
COc1cccc(O)c1CN1CCC(C(=O)Nc2ccc(Oc3cccnc3)cc2)CC1	none
C[C@@H]1CN([C@H](C)CO)C(=O)Cc2cc(NC(=O)C3CC3)ccc2O[C@@H]1CN(C)S(=O)(=O)c1cccs1	none (no result: TROY signal inh, CF NFkB block, KKLEB tox, TWEAK Fn14 block)
Cc1ccc(C(=O)O/N=C(\N)c2ccccn2)c(Cl)c1	LGR2 antag 103, TROY signal inh 86, KKLEB tox -72, TWEAK Fn14 block 105, EWS-Fli block 86
Cc1cc(NC(=O)CSc2nc3sc(C)c(C)c3c(=O)n2C2CCCC2)no1	KKLEB tox -59.2
COc1ccc(NC(=O)Nc2ccc3c(c2)C(=O)N([C@H](C)CO)C[C@H](C)[C@H](CN(C)Cc2ccc4c(c2)OCO4)OCCCC[C@H](C)O3)cc1	none (no result: TROY signal inh, CF NFkB block, KKLEB tox, TWEAK Fn14 block)
Cc1cc(NC(=O)c2cc(-c3ccccc3C)nc3ccccc23)no1	none
Cc1ccc(C(=O)N2CCc3ccccc32)cc1NC(=O)c1ccco1	TWEAK Fn14 block 89
CC(=O)c1ccc(NC(=O)CSc2nc(C3CC3)nc3ccccc23)cc1	none
COCCNC(=O)C[C@H]1CC[C@@H]2[C@@H](COc3ccc(NS(=O)(=O)c4ccc(Cl)cc4)cc3C(=O)N2C)O1	none (no result: TROY signal inh, CF NFkB block, KKLEB tox, TWEAK Fn14 block)
CCC(C)c1ccc(S(=O)(=O)N2CCN(C(C)C(=O)NC3CCCC3)CC2)cc1 (stereo not given)	TWEAK Fn14 block 87
CCN1CCN(C(=S)c2ccc(-c3ccccc3)cc2)CC1	TWEAK Fn14 block 69
CCN(CC)c1ccc(/C=C/c2ccc3ccc(OC)cc3[n+]2CC)cc1	TWEAK Fn14 block 63, EWS-Fli block 57
O=C(C[C@H]1CC[C@@H](NC(=O)c2ccncc2)[C@@H](CO)O1)NCc1ccncn1	none (no result: TROY signal inh, CF NFkB block, KKLEB tox, TWEAK Fn14 block, EWS-Fli block)
O=C1CC(NNc2nc3ccccc3s2)C(=O)N1c1ccccc1 (stereo not given)	TROY signal inh 61.0 (no result: EWS-Fli block)
CC(C)NC(=O)N(C)C[C@@H]1OCCCC[C@H](C)Oc2ccc(NC(=O)c3ccccc3)cc2C(=O)N([C@@H](C)CO)C[C@H]1C	none (no result: TROY signal inh, CF NFkB block, KKLEB tox, TWEAK Fn14 block, EWS-Fli block)
COc1ccc2cc3cc(C(=O)N4CCN(Cc5ccc6c(c5)OCO6)CC4)oc3nc2c1	TROY signal inh 54 (no result: LGR2 antag, EWS-Fli block)
O=C(COC(=O)CC(c1ccccc1)c1ccccc1)NCc1ccc(Cl)cc1	TWEAK Fn14 block 62.1 (no result: LGR2 antag)
Cc1noc(C)c1NC(=O)Nc1cccc2c1O[C@H](CN(C)C(=O)Nc1ccc(C(F)(F)F)cc1)[C@H](C)CN([C@H](C)CO)C2=O	none (no result: TROY signal inh, CF NFkB block, KKLEB tox, TWEAK Fn14 block)
CCc1cc2c(=O)c(-c3ccc4c(c3)OCCO4)coc2c(CN2CCCCC2C)c1O (stereo not given)	TROY signal inh 72.3
Cc1ccccc1-c1cc(C(=O)Nc2sc(C(=O)OC(C)C)c(C)c2C#N)c2ccccc2n1	TROY signal inh 58.1, CF NFkB block 56.2, KKLEB tox -54.3, TWEAK Fn14 block 62.0 (no result: LGR2 antag, EWS-Fli block)
COc1cc(/C=N/N=C(N)N)ccc1OCc1ccc(Cl)cc1	TROY signal inh 62, TWEAK Fn14 block 81
COCC(=O)Nc1ccc2c(c1)C(=O)N(C)C[C@H](OC)[C@@H](C)CN(Cc1ccncc1)[C@H](C)CO2	none (no result: TROY signal inh, CF NFkB block, KKLEB tox, TWEAK Fn14 block)
CCSCCc1nnc(NC(=O)Nc2cccc(C(F)(F)F)c2)s1	TROY signal inh 63.0, CF NFkB block 69.8, KKLEB tox -56.5, TWEAK Fn14 block 63.8
COc1ccc(NC(=O)N2CCCc3ccccc32)cc1	none (no result: LGR2 antag, EWS-Fli block)
COC(=O)c1ccccc1NC1=C/C(=N\S(=O)(=O)c2ccc(C(=O)O)cc2)c2ccccc2C1=O	CF NFkB block 97, KKLEB tox -62, TWEAK Fn14 block 94 (no result: LGR2 antag, EWS-Fli block)
O=C(O)c1cc2nc3c(c(C(F)(F)F)n2n1)CCCC3	none
O=C(CSc1nc2ccccc2s1)Nc1ccc(Cl)c(S(=O)(=O)N2CCOCC2)c1	TWEAK Fn14 block 65 (no result: EWS-Fli block)
COc1ccc(NC(=O)COC(=O)c2c3c(nc4ccccc24)CCCC3)cc1	TWEAK Fn14 block 59 (no result: LGR2 antag, EWS-Fli block)
CCCCOc1ccc(C(=O)Nc2ccc(OCC(=O)N3CCOCC3)cc2)cc1	none
CNC[C@H]1Oc2cc(C#CCOC)ccc2S(=O)(=O)N([C@H](C)CO)C[C@@H]1C	none (no result: TROY signal inh, CF NFkB block, KKLEB tox, TWEAK Fn14 block)
O=C(Nc1ccc(N2CCN(c3ncccc3C(F)(F)F)CC2)nc1)c1cccs1	LGR2 antag 92, TROY signal inh 82, TWEAK Fn14 block 96
c1ccc2[nH]c(-c3cnco3)cc2c1	TROY signal inh 52.0, TWEAK Fn14 block 64.1
Cn1c(=O)[nH]c(=O)c2c1nc(N1CCCCC1)n2CCSc1nc2ccccc2o1	none
CCCNC(=O)c1c(O)c2c([nH]c1=O)CCCC2	none
Cc1ccccc1NC1=NC(=S)N(c2ccccc2)C12CCCCC2	TROY signal inh 61.8 (no result: LGR2 antag)
COc1cc(C(=O)Nc2nc3ccccc3[nH]2)ccc1OC(F)F	none
O=C(CSc1nc2ccccc2o1)Nc1ccc(N2CCOCC2)c(Cl)c1	TROY signal inh 52 (no result: LGR2 antag, EWS-Fli block)
